# Test results reported in ChEMBL document CHEMBL3988442, “University of Dundee, Small-Polar-MMV Screening Library” (2021).
# Among all 53,000 compounds or so, about 900 (1.7%) showed an effect of 50% or more. For the sample, strong results were picked, then their nearest neighbours and some compounds at random.
# System: Mycobacterium tuberculosis
# Experiment: Cornell - Phenotypic assay to identify agents that inhibit growth of Mycobacterium tuberculosis
# Assay type: functional
# Design: scale not given: direction of the effect not stated beside the values
# Details: 10 mM as filed; unlikely as a test dose
row,SMILES,Percent Effect [%]
1,Cc1cc(-c2ccnn2C)nc(C2CCCN(S(C)(=O)=O)C2)n1 (centres undefined),51.61
2,COc1ccccc1NC(=O)CC(C)NCc1scnc1C (centres undefined),-11.77
3,O=C(Nc1cccn(Cc2ccc(F)cc2)c1=O)c1cnc[nH]1,15.84
4,CC(C)C[C@@H]1N[C@H](C(=O)NCC2CC2)Cc2c[nH]c3cccc1c23,40.17
5,CCCOc1ccc(Cl)cc1CNc1ncnc2oc(C)nc12,65.32
6,Cc1cnc(C(=O)N2CCCC3(CCN(c4cnn(C)c4)C3=O)C2)cn1 (centres undefined),-8.899
7,CC(C)c1cc2c(s1)NC(c1ccccn1)NC2=O (centres undefined),-1.811
8,Cl.NC(CC1CCCCC1)c1ccccc1 (centres undefined),52.12
9,CSCCC(NC(=O)c1ccco1)C(=O)N(C)Cc1ccsc1 (centres undefined),-9.579
10,Cc1noc(NC(=O)c2ccc(C)c(F)c2)n1,108.6
11,N#Cc1ccc(S(=O)(=O)N2CC(CC(=O)O)c3ccccc32)cc1 (centres undefined),19.47
12,COc1ccc(NC(=O)c2nc(C)sc2C(C)C)cn1,41.95
13,COCCn1ccc(=O)c(OCC(=O)Nc2ccc(OC)cc2)c1C,53.75
14,Cc1cccc(OCc2ccc(C(=O)N3N=CCC3(O)C(F)(F)F)o2)c1 (centres undefined),29.06
15,CN(C)C(=O)c1ccc2ccc(N3CCN(CC4CC4)CC3)n2c1,-12.17
16,Cc1ccc(-n2nnc(C(=O)NCC3CCCCC3)n2)cc1,32.3
17,N#CCCN(CCC#N)C(=O)CN1CCCC1Cc1cccc(F)c1 (centres undefined),5.513
18,CNC(=O)Cn1c(-c2ccco2)nn(-c2ccccc2OC)c1=O,-0.5787
19,COc1cccc(CN2CCN(c3noc(C(C)C)n3)CC2)c1F,42.13
20,Cc1ccc(-n2cnnn2)cc1NCC(=O)Nc1ccccc1Cl,6.921
21,Cc1cc(C)c2[nH]c(=O)c(CN3CCCC(O)(CO)C3)cc2c1 (centres undefined),23.96
22,CN(C)C(=O)C1CCC2(CCN(C(=O)Nc3ccccc3)CC2)O1 (centres undefined),2.965
23,O=C(CNc1ccccc1Cl)Nc1cc(-n2cnnn2)ccc1F,22.69

row,SMILES,Percent Effect [%]
1,CCc1ccc(C(COC)NC(=O)c2ccc(C(N)=O)cc2)o1 (centres undefined),17.07
2,Cc1nn(C)c(C)c1C(=O)NCc1cc(N(C)C)nc2ccccc12,-29.39
3,CN(C)c1cc(C2CCCNC2)ccn1.Cl.Cl (centres undefined),40.71
4,O=C(NCc1cccs1)NCC(O)c1ccoc1 (centres undefined),18.49
5,FC(F)c1nnc2ccc(N3CCC4(CCCCC4)C3)nn12,52.01
6,Cc1ccc(C(=O)N2CCSCC2)cc1NC(C)C,8.4
7,COCCn1ccc2c(NC(=O)c3n[nH]c4c3CCC4)cccc21,61.23
8,CCc1ccc(C(COC)NC(=O)c2ccc(F)c(NC(C)=O)c2)o1 (centres undefined),-34.26
9,COc1cccc(OCc2cc(C(=O)N3CC(O)C3)n[nH]2)c1,3.061
10,O=C(O)C(F)(F)F.O=C1Nc2ccccc2C12CCN(Cc1cccs1)CC2,50.44
11,COc1nccnc1-c1cc(NC2CCNCC2)nc2[nH]ccc12,48.16
12,Cc1noc(C)c1CN1CCO[C@H]2CNC[C@H]21.Cl.Cl,71.41
13,CCc1ccc(S(=O)(=O)Nc2c(C)cccc2C(=O)O)s1,52.73
14,O=S(=O)(c1ccc(F)c(F)c1)N1CCCC(c2nccs2)C1 (centres undefined),-0.9721
15,Cc1nc(N[C@H]2COC[C@@H]2N2CCCC2)c2cnn(C)c2n1,2.791
16,CN1CCN(C)C(CNC(=O)N(C)Cc2ccc(Cl)c(F)c2)C1 (centres undefined),12.24
17,Fc1ccc(C2(CNC3=NCCN3)CCCC2)cc1.I,20.05
18,CCc1ccc(N2CCC(NS(=O)(=O)N(CC)CC)CC2)cc1,14.08
19,COc1cccc(CNCc2ccc(F)cc2Cl)c1O,52.17
20,CCC(Nc1nc(C(C)C)nc2c1cnn2C)c1ccc(O)cc1 (centres undefined),1.347
21,Cc1nc(Nc2cnccn2)cc(C2CCCN(C(C)C)C2)n1 (centres undefined),-5.253
22,Cc1cnn(CCNCc2ccc(OCc3ccncc3)cc2)c1,-5.152
23,COc1ccc(C(=O)NS(C)(=O)=O)cc1-c1ccccc1,36.61

row,SMILES,Percent Effect [%]
1,CC(CNC(=O)Nc1ccc(N(C)C)nc1)Cn1cccn1 (centres undefined),53.74
2,CN(Cc1ccncn1)c1nccc(CCC(F)(F)F)n1,-20.7
3,COc1ccc(CN2CCC3(CCCN(C)C3=O)C2)c(Cl)c1OC (centres undefined),41.14
4,Cc1cc(NC(=O)C2CCN(c3nnc(C)c(C)c3C#N)CC2)no1,-12.4
5,Cc1nc(C)c(CCN2CCC(Oc3ccccc3F)CC2)s1,50.26
6,O=C(c1cncs1)N1CCc2[nH]nc(Nc3ccccc3)c2C1,58.68
7,COCC(=O)N1CCCC(c2cc(C(F)F)n3ncnc3n2)C1.Cl (centres undefined),-7.323
8,CCc1ccccc1NC(=O)c1cnn(C)c1C,25.28
9,Cc1cccc(NC(=O)C2CC(=O)n3cnnc3S2)c1 (centres undefined),107.8
10,CCCn1cc(-c2ccnc(NC3CCc4ccccc43)n2)c(C)n1 (centres undefined),36.22
11,CCN(CCn1c(=O)oc2ccccc21)CC1CCOCC1,48
12,CC(=O)N1CCN(Cc2ccc(OCc3nccn3C)cc2)CC1,-16.77
13,CNS(=O)(=O)c1ccc(C(=O)NC2CCOc3ccccc32)o1 (centres undefined),7.684
14,O=C(CN(Cc1ccccc1)CC1CCOCC1)Nc1nccs1,42.61
15,CCN(Cc1ccc(C(C)C)cc1)C(=O)c1csc(CN(C)C)n1,-18.18
16,Cc1cccc(OCC(O)CNCc2c(C)nn(C)c2N(C)C)c1 (centres undefined),33.74
17,Cc1nccc(C2(C)CCCNC2)n1.Cl.Cl (centres undefined),-29.52
18,Cc1ccc(CN2C[C@H](OCC3CCOCC3)[C@H]3COC[C@H]32)o1.O=C(O)C(F)(F)F,-26.82
19,Cn1nccc1-c1ccc2nc(C3CCN(CC4CC4)CC3)nn2c1.O=C(O)C(F)(F)F.O=C(O)C(F)(F)F,-10.01
20,CN(CCC(F)(F)F)c1nc2ccccc2c(=O)[nH]1,-4.598
21,O=C(Nc1cccc2c1CCCC2)C1CCCN1c1nccs1 (centres undefined),-2.486
22,COc1cc(Oc2ccc(C(F)(F)F)cn2)ccc1CN1CCCC1,21.65
23,CNC(=O)c1cc(NC(=O)NC(C)CCc2cccn2C)ccc1F (centres undefined),-1.57
